Source: PubChem BioAssay
UHRF1 binding: UHRF1 methyl-DNA binding inhibition. inhibition, % at 4.4 µM. AID 687016. 0.75% of 370,000 active. UHRF1 binding to methylated oligo, TR-FRET; in the data active = inhibition above about 21%;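 also: UHRF1 SRA domain binding a hemimethylated CpG hairpin DNA probe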
LEDGF integ inh: blocks HIV-1 LEDGF/p75-dependent DNA integration; TR-FRET IN-LEDGF/p75 DNA integration, Eu/Cy5; inhibition, % at 3.7 µM; 0.64% of 370,000 active;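 active = inhibition above the screen-wide mean plus 3 SD, cut at about 13% in these data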;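 also: signal is the Cy5 over europium emission ratio at 671 and 618 nm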
MBD2 DNA inh: blocks human MBD2 binding to methylated DNA | TR-FRET, MBD2 binding to methylated oligonucleotide | inhibition, % at 4.4 µM | Q9UBB5 | 0.31% of 370,000 active; in the data active = inhibition above about 13%
ABHD5 PLIN5 PPI: inhibitors of human ABHD5-perilipin-5 interaction. 0.78% of 360,000 active. inhibition, % at 4 µM. Q00G26+Q8WTS1. Split G. princeps luciferase complementation, luminescence, 4 h. AID 602281;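 active = inhibition above the mean inhibition across every tested compound plus 3 SD, cut at about 22% in these data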
PRMT1 inh: PRMT1 (human) inhibition, primary screen; recombinant PRMT1, activity-based probe fluorescence polarization; inhibition, % at 2.79 µM; 1.3% of 370,000 active;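 active = inhibition above about 21% made by adding two undisclosed values, limit read from the data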
rCAG RNA binder: binds r(CAG) RNA repeats; r(CAG) RNA repeat, TO-PRO-1 dye displacement fluorescence; inhibition, % at 3 µM; 1.3% of 370,000 active; AID 651821;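 active = inhibition above the plate cutoff, the mean of all test compounds on that plate plus 3 SD, cut at about 35% in these data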;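 also: higher means more dye released from RNA so lower well fluorescence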
IN multimer act: counter-screen for LEDGF/p75 integration inhibitors: HIV-1 integrase multimerization activators | shares compounds with LEDGF integ inh | TR-FRET HIV-1 integrase multimerization, biochemical | activation, % at 7.7 µM | 17% of 2,000 active | AID 1053131; in the data active = activation above about 8.9%
TRFRET interf: optically interferes with TR-FRET readout in LEDGF counter-screen | 2,000 tested, under 10 active | shares compounds with LEDGF integ inh | inhibition, % at 7.7 µM | TR-FRET optical interference counterscreen, HIV-1 IN multimerization;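 active = inhibition above the mean over all tested compounds plus 3 SD, which no compound reached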
IN-LEDGF confirm: confirmation of HIV-1 LEDGF/p75-dependent integration inhibitors | shares compounds with LEDGF integ inh | TR-FRET LEDGF/p75-dependent HIV-1 integration, biochemical | inhibition, % at 3.7 µM | 36% of 2,000 active | AID 1053136; in the data active = inhibition above about 14%
Numbers stand for hits; . = inactive; / = no result shown. Rows were chosen to be rich in hits. Some 4.1% of all compounds tested hit in one or more screens of this group.

SMILES	UHRF1 binding	LEDGF integ inh	MBD2 DNA inh	ABHD5 PLIN5 PPI	PRMT1 inh	rCAG RNA binder	IN multimer act	TRFRET interf	IN-LEDGF confirm
COC(=O)c1sccc1N/C=C(\C#N)S(=O)(=O)C(C)(C)C	.	78.8	.	.	.	.	.	.	.
Cc1ccc2nc(-c3cccc(Br)c3)c(Cc3ccccn3)n2c1	.	.	.	.	.	.	/	/	/
CC[C@@]1(O)C(=O)OCc2c1cc1n(c2=O)Cc2cc3c(N)cccc3nc2-1	.	23	.	.	.	.	14	.	.
O=C(OCC#CCSc1nnc(-c2cccc(F)c2)o1)c1ccc(F)cc1	.	.	.	/	.	/	/	/	/
CN1C(=O)C[C@@](C#N)(C(=O)NCCc2ccccc2)[C@H]1c1ccccc1	.	.	.	/	.	.	/	/	/
Cc1ccc(C(=O)NNC(=O)C2CCN(c3nccc(C)n3)CC2)cc1	.	18	.	.	.	.	.	.	.
CCN(CC)C(=O)CSc1ncnc2c1nnn2-c1ccc(OC)cc1	/	/	/	.	/	/	/	/	/
CCCCCCC(=O)NC1CCCCN(C)C1=O (centres undefined)	.	.	.	/	.	.	/	/	/
COc1ccc(OC)c(/C=C/c2ccnc3ccccc23)c1	.	25	.	.	.	.	.	.	.
O=C(CSC1=NC(=O)C(c2ccccc2)C(=O)N1)Nc1ccccc1[N+](=O)[O-] (centres undefined)	.	.	.	.	.	.	/	/	/
CN1CCCCC(NC(=O)c2ccc(F)c(F)c2)C1=O (centres undefined)	.	.	.	/	.	.	/	/	/
COc1cccc(OCC(O)CN2CCC(CN3C(=O)c4cccc5cccc(c45)C3=O)CC2)c1 (centres undefined)	.	.	.	.	.	.	/	/	/
COc1ccc(NCc2cc3cc(OC)ccc3[nH]c2=O)cc1	.	16	.	.	21	.	.	.	.
COc1ccc(-c2ccc(C(=O)Nc3cccc(NS(C)(=O)=O)c3)c3occc23)c(C)c1	.	16	.	.	.	.	.	.	.
COCCCNC(=O)C[C@H]1C[C@@]2(C(=O)OC)C(=C[C@H](COCc3ccccc3)O[C@@H]2C)N(Cc2ccc3c(c2)OCO3)C1=O	.	.	.	/	.	.	/	/	/
CC(=O)c1ccc2c(c1)C1C=CCC1C(C(=O)O)N2 (centres undefined)	93	90	104	.	71	96	53	.	77
Cc1cc(-c2cc(C)c(N)cc2C)c(C)cc1N	.	14	.	.	.	.	.	.	.
COc1ccc(NC(=S)N2CCC(NC(=O)c3ccc(OC)cc3)CC2)cc1	.	27	.	.	.	.	.	.	.
O=C([C@@H]1C[C@H]1c1ccccc1)N1CC[C@H]2[C@H](CCCN2Cc2cc(F)cc(F)c2)C1	.	.	.	/	.	.	/	/	/
CN(CCc1ccccn1)C(=O)CCc1nnc(CCCc2ccccc2)o1	.	.	.	.	.	.	/	/	/
O=C(c1ccccc1)c1cccc(NC(=O)c2ccc(Br)o2)c1	.	18	.	.	.	.	.	.	.
COc1cc(C2C(C(=O)c3cccs3)=C(O)C(=O)N2c2cc(C)on2)ccc1O (centres undefined)	.	.	.	.	.	.	/	/	/
Cc1ccc(OCC(=O)N(Cc2ccccc2)c2ccccn2)cc1	.	52	.	.	.	.	.	.	.
Cc1ccc(S(=O)(=O)Nc2ccc(O)c3ccccc23)c(C)c1	.	14	.	.	.	.	.	.	.
Cc1ccccc1-c1csc(N)n1	.	.	.	.	.	.	/	/	/
SMILES	UHRF1 binding	LEDGF integ inh	MBD2 DNA inh	ABHD5 PLIN5 PPI	PRMT1 inh	rCAG RNA binder	IN multimer act	TRFRET interf	IN-LEDGF confirm
O=C(N1CCC(Cc2ccccc2)CC1)n1ncc(C(O)(c2ccccc2)c2ccccc2)n1	.	.	.	/	.	/	/	/	/
CC(=O)Nc1ccc(S(=O)(=O)N2CCN(C(=O)C3COc4ccccc4O3)CC2)cc1 (centres undefined)	.	.	.	.	.	.	/	/	/
NC(=O)Cn1c(=O)n(CCC(=O)NCCSCc2ccccc2)c(=O)c2ccccc21	.	63.9	.	.	.	.	.	.	.
CC(=O)c1ccc(NC(=S)Nc2ccc(N3CCOCC3)cc2)cc1	.	15.0	.	.	.	.	.	.	.
COc1ccc(S(=O)(=O)Nc2ccc(S(=O)(=O)N(C)C)cc2)cc1[N+](=O)[O-]	.	.	.	.	.	.	/	/	/
Cc1ccc2occ(/C=N/NC(=O)c3ccccc3O)c(=O)c2c1	.	18	.	.	.	.	.	.	24
CCOC(=O)[C@@]12CCC3=C1N(CCC3)C(=O)[C@H](CC(=O)N1CCOCC1)C2	.	.	.	/	.	.	/	/	/
N#CCn1c2ccccc2c2nc3ccccc3nc21	.	.	.	.	.	.	/	/	/
Nc1ncnc(N)c1NC(=O)c1ccccc1	.	.	.	/	.	.	/	/	/
Cc1ccc(NC(=O)CSc2nnc(C)n2-c2ccccc2)cc1	.	.	.	.	.	.	/	/	/
O=C(Nc1ccccc1)Nc1c(F)cccc1F	.	.	.	.	.	.	/	/	/
COc1ccc(/C=N/Nc2nnc(C)n2N)cc1OC(C)=O	.	32	.	.	.	.	.	.	.
CC(Nc1cccc2ccccc12)C(=O)N/N=C/c1ccccn1 (centres undefined)	.	23.4	.	.	24.6	.	.	.	.
O=C(/C=C\c1ccccc1[N+](=O)[O-])Nc1ccccc1	.	.	.	.	.	.	/	/	/
Cc1nn(-c2ccccc2)c(N2CCCC2)c1/C=N/NC(=O)c1cc2ccccc2cc1O	.	14	.	.	.	.	.	.	.
